High-throughput results (PubChem BioAssay)
12-hLO inh: qHTS Assay for Inhibitors of 12-hLO (12-human lipoxygenase); Polyunsaturated fatty acid lipoxygenase ALOX12 (Homo sapiens), P18054; purified 12-hLO, xylenol orange hydroperoxide absorbance; Potency, µM (titrated, usually from 57.1 µM), without a hit: top-dose activity change, negative = inhibition, actives largely listed as inhibitors; actives 0.12% (n = 150,000); active = well fitted curve in the direction sought with a large enough effect; inconclusive = small, poorly fitted or top-dose-only effect, or another doubt; inactive = no such curve, though single readings can be large; an effect the other way counts as inactive or inconclusive; note: potency is the fitted concentration of half-maximal effect; nearly all actives have a fitted effect of over 55% in size
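Hydroperoxide output read as Fe(III)-xylenol orange absorbance, 573-to-405 nm ratio, after 30 min reaction with 40 uM arachidonic acid. Enzyme: 150 nM purified human 12hLO, 15 min compound preincubation; 25 mM Hepes pH 7.0, room temperature.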
IMPase Li inh: qHTS Assay for Identifying the Cell-Membrane Permeable IMPase Inhibitors: Potentiation with Lithium | CHO-M1 cells, IP1 TR-FRET (IP-One), carbachol + lithium | Potency, µM (series often up to 59.4 µM), without a hit: top-dose activity, negative = IMPase inhibition, most hits filed as inhibitors | AID 1457, 2008 | actives 0.35% (n = 210,000); active = well fitted curve in the direction sought with a large enough effect; inconclusive = small, poorly fitted or top-dose-only effect, or another doubt; inactive = no such curve, though single readings can be large; an effect the other way counts as inactive or inconclusive;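 note: IP1 builds up when IMPase is blocked and the TR-FRET signal falls; potency is the fitted concentration of half-maximal effect; plate controls were basal vehicle for no effect and high inhibitor control for full effect; nearly all actives have a fitted effect of over 50% in size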
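CHO cells stably expressing M1 receptor (2000/well) were cultured 16–30 h, then exposed to compounds with a small lithium addition for 30 min at 37C. IP1 was measured by TR-FRET competition; AC50 from Hill fits.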
HPGD block: qHTS Assay for Inhibitors of HPGD (15-Hydroxyprostaglandin Dehydrogenase); 15-hydroxyprostaglandin dehydrogenase [NAD(+)] (Homo sapiens), P15428; purified HPGD, NADH fluorescence kinetic, PGE2 substrate; actives 4.3% (n = 150,000); Potency, µM, for inactives: at the highest dose activity change, negative = inhibition, hits mostly inhibitors; AID 894, 2007; note: potency is the fitted concentration of half-maximal effect
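NADH formation kinetics: reaction with 30 uM PGE2 and 1 mM NAD+ (final), 20 nM enzyme, Tris-HCl pH 8 with Tween 20, after 15 min compound preincubation at room temperature. Fluorescence change, last versus first of five reads.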
ALDH1A1 block: qHTS Assay for Inhibitors of Aldehyde Dehydrogenase 1 (ALDH1A1) | Aldehyde dehydrogenase 1A1 (Homo sapiens), P00352 | Purified ALDH1A1, NADH fluorescence, propionaldehyde substrate | Potency, µM (series often up to 75.3 µM), for the others: at the highest dose activity, negative = inhibition, usual class: inhibitors | actives 7.3% (n = 220,000) | AID 1030, 2008;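 note: potency is the fitted concentration of half-maximal effect; plate controls were no enzyme wells and a reference inhibitor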
Target sequence (P00352 whole entry, looked up): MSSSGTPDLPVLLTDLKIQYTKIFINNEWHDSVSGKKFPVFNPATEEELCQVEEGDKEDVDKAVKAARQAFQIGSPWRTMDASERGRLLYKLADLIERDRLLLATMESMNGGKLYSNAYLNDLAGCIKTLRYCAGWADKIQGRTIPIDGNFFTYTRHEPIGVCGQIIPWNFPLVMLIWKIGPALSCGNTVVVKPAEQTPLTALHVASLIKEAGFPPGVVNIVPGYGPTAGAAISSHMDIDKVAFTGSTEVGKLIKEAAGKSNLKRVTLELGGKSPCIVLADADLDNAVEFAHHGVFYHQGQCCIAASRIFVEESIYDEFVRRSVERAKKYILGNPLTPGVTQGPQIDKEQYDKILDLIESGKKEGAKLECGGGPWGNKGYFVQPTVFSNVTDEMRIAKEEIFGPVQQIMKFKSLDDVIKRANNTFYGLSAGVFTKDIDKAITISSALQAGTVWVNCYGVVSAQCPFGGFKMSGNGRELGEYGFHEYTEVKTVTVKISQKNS
IMPase cell inh: qHTS Assay for Identifying the Cell-Membrane Permeable IMPase Inhibitors. CHO-M1 cells, IP1 accumulation, HTRF TR-FRET ratio. inhibition (IP1 accumulation), % at 46.1 µM. 120,000 tested, under 10 active; active = well fitted curve in the direction sought with a large enough effect in the signal ratio, not every such curve was filed as active; inconclusive = small, poorly fitted or top-dose-only effect, or a change in a side signal; inactive = no such curve, though single readings can be large or run the other way; the % refers to the signal ratio;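 note: cells stimulated with carbachol in lithium chloride buffer; plate controls were DMSO basal wells for no effect and reference inhibitor wells for full effect; higher means more IMPase inhibition seen as more IP1 and lower FRET ratio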
Target sequence (P97697 whole entry, looked up): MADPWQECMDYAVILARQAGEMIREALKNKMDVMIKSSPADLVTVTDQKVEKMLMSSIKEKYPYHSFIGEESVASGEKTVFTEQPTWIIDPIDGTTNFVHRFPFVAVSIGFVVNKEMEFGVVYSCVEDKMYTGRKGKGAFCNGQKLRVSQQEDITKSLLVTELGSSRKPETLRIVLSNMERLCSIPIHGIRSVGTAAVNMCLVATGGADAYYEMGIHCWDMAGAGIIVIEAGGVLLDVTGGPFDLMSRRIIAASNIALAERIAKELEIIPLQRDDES
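Measured: the HTRF emission ratio (665/620 nm) plus the 620 nm donor channel, each fitted to the Hill equation to give AC50. Cells were CHO-M1 given compounds up to 46 uM and a 30 min carbachol stimulation at 37C.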
PNC assembly inh: High Content Assay for Compounds that inhibit the Assembly of the Perinucleolar Compartment. PC3M PTB-GFP, PNC prevalence imaging, 16 h; stronger effect = lower value. activity change (PNC), negative = inhibition, % at 10 µM. actives 3.1% (n = 140,000). AID 2417, 2010;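 active = readout at or below -70, meaning at least 70% loss of cells showing the perinucleolar compartment, a nuclear body marking cancer cells; inconclusive = readout between -30 and a set limit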;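 note: plate controls were DMSO wells for no effect and camptothecin positive control wells for full effect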
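Compounds are pinned in duplicate onto adhered PC3M cells stably expressing GFP-tagged PTB and incubated 16 h at 37 C. Cells are then fixed, nuclei stained with Hoechst, and PNC-positive cells counted.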
* hit, by the source's call; ? = inconclusive; nt = no result given; [ ] = remark or other dose. A selection: hits, their analogues and other compounds. The true share with any hit is near 11%. Unless noted, calls come from the whole dose curve; as a rule, active = well fitted inhibition curve with a large enough effect (not every such curve was filed as active); inconclusive = small, poorly fitted or top-dose-only effect, or another doubt; inactive = no such curve, though single readings can be large or run the other way. Unless noted, % is set by controls: 0 for no effect and ±100 for the full control effect.

SMILES	12-hLO inh	IMPase Li inh	HPGD block	ALDH1A1 block	IMPase cell inh	PNC assembly inh
CC1=C([N+](=O)[O-])C(c2cccc(Br)c2)C2=C(N1)c1ccccc1C2=O (centres undefined)	-14.3%	46.9%[38.3 µM]	15.8µM*	?	8.7	-82.8*
CCOC(=O)SC1=N/C(=C\c2ccc(N(C)C)cc2)C(=O)S1	-3.4%	7.1%	-21.6%	5.01µM*	10.5	39.7
CCC(CC)n1[nH]c(=O)c2c(C)cc(C)nc21	0.9%	2.0%	-6.3%	-9.1%	3.1	-81.8*
CC(C)NC(=O)CC(c1ccccc1)c1cc(Br)ccc1O (centres undefined)	-9.6%	7.0%[38.3 µM]	25.1µM*	2.3%	-3.5	?
COC(=O)c1c(N)n(-c2ccc(NC(C)=O)cc2)c2nc3ccccc3nc12	-16.8%	9.5%[38.3 µM]	?	?	5.4	-28.9
O=C(CNc1ccc(Br)cc1)NNC1=NCCC1	2.2%	1.2%	-0.9%	16.9%	nt	-113.4*
COc1cc2ccccc2cc1C(=O)Nc1ccc(Cl)c(-c2nc3ccccc3o2)c1	nt	nt	nt	nt	-0.8	nt
CCOc1ccc2nc3cc(N=Nc4ccc(N)nc4N)ccc3c(N)c2c1	-0.8%[11.4 µM]	0.4%	-8.2%	-3.3%[13.5 µM]	nt	nt
O=C(O)CSc1nnnn1-c1ccccc1	3.2%	41.2%[38.3 µM]	-6.9%	3.2%	6.7	?
CC1CCCCC12NC(=S)N(c1ccccc1)N2 (centres undefined)	nt	nt	nt	14.1µM*	nt	nt
CCCCNC(=O)c1onc(CSc2cc(C)ccc2C)c1C(=O)O	-6.8%	-6.7%[38.3 µM]	-19.7%	4.2%	-0.4	23.4
Fc1ccc(NC(=S)NNc2ncc(C(F)(F)F)cc2Cl)c(F)c1	nt	12.0%	nt	4.47µM*	nt	nt
CCOC(=O)c1c(NC(=O)COc2cccc(C)c2C)sc2c1CCC(CC)C2 (centres undefined)	nt	nt	nt	nt	-6.3	nt
COc1ccccc1-n1cnnc1SCc1csc(-c2ccccc2)n1	-0.5%	17.1%[38.3 µM]	-7.8%	?	0.2	-5.4
C/C(=N\Nc1ccccn1)c1ccc(S(=O)(=O)NCc2ccco2)cc1	-2.5%	4.9%	-13.1%	29.0%	nt	-82.8*
COC(=O)CC1C(C)(C)C(=O)C2CC3C4=CC(=O)OC(c5ccoc5)[C@]4(C)CCC3[C@@]1(C)C2=O (some centres undefined)	-3.8%	14.4%	-4.8%	-2.1%	nt	nt
Cc1ccccc1Nc1nc(-c2sc(NC(=O)c3ccco3)nc2C)cs1	-27.2%	0.3%	?	20µM*	4.1	-0.5
Cc1ccc(C)c(NC(=S)c2ccccn2)c1	-23.4%	8.4%[38.3 µM]	28.2µM*	?	2.9	21.3
Cc1sc(NC(=O)c2ccccc2)c(C(=O)c2ccccc2)c1C	-2.8%	1.5%	3.55µM*	5.01µM*	nt	7.5
Cc1cccc(N2CCN(C3(c4ccccc4)C(=O)c4ccccc4C3=O)CC2C)c1 (centres undefined)	nt	nt	nt	nt	16.2	nt
CS(=O)(=O)c1sc(C#N)c2c1C(=O)CC(c1ccccc1)C2 (centres undefined)	nt	nt	nt	58.8%	nt	nt
O=C(Cc1ccccc1)N1CCN=C1SCc1ccc([N+](=O)[O-])cc1	-1.5%	nt	nt	-3.9%	-1.0	-90.1*
C=CCOC(=O)C(C(C)=O)C(NC(=O)OC)c1ccc(F)cc1 (centres undefined)	nt	nt	nt	20.6%[13.5 µM]	nt	nt
CC[C@H]1C2=C3C(CC[C@H]4C(OCc5ccc(F)cc5C(F)(F)F)OC[C@](C)([C@@H]34)N(C(=O)OC(C)(C)C)C2)C(COC(C)=O)C1COC(C)=O (some centres undefined)	-0.7%	3.5%	-15.4%	-15.0%	nt	nt
CC(C)c1cc(NC(=O)CSc2nnc(-c3ccccc3F)n2C)on1	-2.8%	3.1%[38.3 µM]	-1.0%	?	2.9	-100.0*
SMILES	12-hLO inh	IMPase Li inh	HPGD block	ALDH1A1 block	IMPase cell inh	PNC assembly inh
CCOC(=O)c1c(/N=C/N(C)C)sc(/C=N/Nc2ccccc2)c1-c1ccccc1	-6.3%	1.2%	-6.4%	25.1µM*	nt	?
O=C(Nc1ccc(Cl)cc1)N1CCCN(Cc2ccccc2F)C1	-7.6%	-6.0%[38.3 µM]	12.6µM*	-6.6%	2.2	-9.7
Cc1noc(C)c1COc1ccc(C(=O)OCC(=O)N2CC3(C)CC2CC(C)(C)C3)cc1 (centres undefined)	-4.0%	25.5%[38.3 µM]	-11.9%	?	10.9	30.6
O=C1OC2(CCCCC2)OC(=O)C1=CNc1nccs1	-2.0%	8.7%[38.3 µM]	1.2%	?	-1.2	47.9
Cc1ccccc1Oc1nc2c(c(=O)n(C)c(=O)n2C)n1Cc1ccc(Br)cc1	nt	nt	nt	nt	-0.4	nt
COc1ccc(C(c2nnnn2C2CCCCC2)N2CCN(c3ccc(OC)cc3)CC2)cc1 (centres undefined)	1.5%	12.2%[38.3 µM]	-13.7%	-4.0%	-4.2	22.7
COc1ccc(-c2cc(-c3n[nH]c(=S)n3-c3ccccc3Cl)[nH]n2)cc1	nt	4.1%	nt	?	nt	nt
COc1ccc(Cn2c(O)c(/C=N/NC(=O)c3cccnc3)c3ccccc3c2=O)cc1	nt	20.9%	nt	?	nt	nt
O=C(NCCCCN1CCCC1)c1ccc(Cc2nc3ccccc3[nH]2)cc1	-1.3%	nt	-9.9%	-15.3%	nt	nt
COC(=O)CN1C(=O)C2(C(C#N)=C(N)Oc3n[nH]c(-c4cccs4)c32)c2ccccc21 (centres undefined)	-3.2%	-18.4%[38.3 µM]	-2.4%	2.24µM*	-16.7	?
COc1cc(C(=S)N2CCOCC2)cc(OC)c1OC(=O)Cc1ccc(F)cc1	-2.4%	-0.6%	15.8µM*	28.2µM*	nt	-5.4
CC(=O)N[C@H](CC(C)C)C(=O)O	-3.2%	23.6%	-5.6%	3.2%	nt	nt
O=C(c1ccccc1-c1nc(-c2ccc(F)cc2)no1)N1CCCC1	-4.8%	-1.8%[38.3 µM]	-5.7%	?	-1.0	-100.0*
COc1ccc(C(=O)/C=C/c2cc(OC)c(O)c(OC)c2)c(F)c1	?	-4.5%	14.1µM*	?	nt	4.2
CO[C@@H]1COC(=O)CCC[C@@H](C)[C@H](OC)COC(=O)[C@H](Cc2ccccc2)NC(=O)C/C=C\[C@H]1C	nt	nt	nt	0.0158µM*	nt	nt
CC(=O)N1CC2(CC2)CC1c1ccccc1 (centres undefined)	-2.1%	-8.8%	-6.6%	7.0%	nt	nt
Cc1onc(-c2c(Cl)cccc2Cl)c1C(=O)NNc1ccccc1	nt	nt	nt	22.4µM*	nt	nt
CCOc1cc(/C=N/NC(=O)c2nn(C)cc2Br)ccc1OCc1ccccc1Cl	-1.8%	1.8%	-28.6%	1.5%	nt	-111.8*
Cc1ccc(-n2c(C)cc(/C=N/NC(=O)CC3(C)OCCO3)c2C)c(C)c1	0.3%	1.1%	-20.5%	14.1µM*	1.5[0.369 µM]	-25.1
CC[C@@H]1C=C(C)C[C@H](C)C[C@H](OC)[C@H]2O[C@@](O)(C(=O)C(=O)N3CCCC[C@H]3C(=O)O[C@H](/C(C)=C/[C@@H]3CC[C@@H](O)[C@H](OC)C3)[C@H](C)[C@@H](O)CC1=O)[C@H](C)C[C@@H]2OC	-6.8%	13.1%	-10.4%	-6.0%	nt	-3.6
